BCR signal inh – qHTS Assay to Find Inhibitors of Chronic Active B-Cell Receptor Signaling; ABC-DLBCL IkBa-CBG/CBR reporter, luminescence ratio, 4 h; Potency, µM (series often up to 46.1 µM), for the others: at the top dose activity change, negative = inhibition, most hits filed as inhibitors; 340,000 compounds, 0.05% hits; AID 493014, 2011; active = well fitted inhibition curve with a large enough effect in the signal ratio, with a control signal flat, not every such curve was filed as active; inconclusive = small, poorly fitted or top-dose-only effect, or effect the other way, or a change in a side signal; the % refers to the signal ratio;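 note: potency is the fitted concentration of half-maximal effect; plate controls were basal doxycycline-induced cells for no effect and cells given 10 µM MG132 for full effect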
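Doxycycline induced both beetle luciferases in TMD8 lymphoma cells; IKK-driven degradation limits the IkappaBalpha-fused green signal, while red luminescence normalises for cell number and nonspecific effects. Compounds tested up to 46 uM, 4 hrs.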
D1 PAM – Potentiators of Human D1 Dopamine Receptor: qHTS. AID 504651, 2011. HEK293 TREx D1 cells, calcium flux, dopamine EC20 potentiation. potentiation, % at 10 µM. 360,000 compounds, 0.036% hits; in the data active = potentiation above about 30%; note: 0% is about no effect
DRD3 agonist – qHTS of D3 Dopamine Receptor Agonist: qHTS | max activation, % | 410,000 compounds, 0.58% hits | D3R DiscoveRx beta-arrestin cells, luminescence, 90 min | D(3) dopamine receptor (Homo sapiens), P35462 | AID 652048, 2013; in the data active = max activation above about 30%; note: 0% is about no effect
Target sequence (P35462 whole entry, looked up): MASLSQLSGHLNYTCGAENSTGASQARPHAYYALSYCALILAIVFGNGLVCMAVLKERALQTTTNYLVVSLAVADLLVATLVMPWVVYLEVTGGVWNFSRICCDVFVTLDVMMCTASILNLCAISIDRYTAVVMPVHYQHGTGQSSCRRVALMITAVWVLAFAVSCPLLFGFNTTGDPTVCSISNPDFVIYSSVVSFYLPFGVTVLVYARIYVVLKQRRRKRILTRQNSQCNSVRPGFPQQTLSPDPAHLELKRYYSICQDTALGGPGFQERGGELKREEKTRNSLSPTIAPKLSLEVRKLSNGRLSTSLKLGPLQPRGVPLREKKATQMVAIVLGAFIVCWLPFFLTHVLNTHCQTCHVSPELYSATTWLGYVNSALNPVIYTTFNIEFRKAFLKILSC
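Agonist mode: compounds and dopamine controls were applied to plated cells for 90 min at 37 degrees C after an overnight attachment at 1500 cells/well. Luminescent read-out followed 30 - 60 minutes at room temperature with DiscoveRx detection reagent.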
D1 antag – Antagonist of Human D 1 Dopamine Receptor: qHTS. D(1A) dopamine receptor (Homo sapiens), P21728. HEK293 TREx D1 cells, calcium flux, dopamine EC80; active compounds read low. activity change, negative = inhibition, % at 10 µM. 360,000 compounds, 3.2% hits; in the data active = activity change below about -30%; note: % is set by controls: 0 for no effect and ±100 for the full control effect
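Antagonism measured as reduced calcium response to an EC80 dopamine addition following 180 s compound pre-read; cells were inducible HEK293 Trex D1 plated overnight at 30 C, read kinetically at 1 cycle/sec.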
DRD3 antagonist – qHTS of D3 Dopamine Receptor Antagonist: qHTS. D(3) dopamine receptor (Homo sapiens), P35462. D3R cells, DiscoveRx beta-arrestin luminescence, antagonist mode; active compounds read low. max response, negative = inhibition, %. 360,000 compounds, 2.5% hits; in the data active = max response below about -50%; inconclusive = no clear call, values can overlap the other calls; note: % is set by controls: 0 for no effect and ±100 for the full control effect
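Cells expressing the human receptor were seeded at 1500 cells/well, incubated overnight at 37 degrees C in 5% CO2, then exposed to library compounds with dopamine controls for 90 minutes at 37 degrees C before luminescent detection.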
D1 ag – Allosteric Agonists of the Human D1 Dopamine Receptor: qHTS; activation, % at 2 µM; HEK293 T-REx D1 cells, calcium flux, agonist mode; AID 504660, 2011; 360,000 compounds, 1% hits; in the data active = activation above about 30%; note: 0% is about no effect
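Inducible HEK293 T-REx D1 cells, force-coupled to calcium signalling, were plated at 4000 cells/well with tetracycline and held overnight at 30 C. After no-wash calcium dye loading, compound-evoked calcium rise over 180 s flagged agonists.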
Numbers without * were called inactive; u = inconclusive; x = no result given. This is a sample that favours compounds with a hit; in the whole collection about 6% have one here.

SMILES	BCR signal inh	D1 PAM	DRD3 agonist	D1 antag	DRD3 antagonist	D1 ag
O=S(=O)(Nc1cccnc1)c1cccc2ccccc12	x	1	x	24	x	-1
NNC(=O)c1ccc(COc2ccc([N+](=O)[O-])cc2)o1	u	-4	3	-14	7	3
CCc1ccc2occ(CC(=O)Nc3ccc(C)c(C)c3)c2c1	x	-2	1	-1	x	15
Cc1ccc(S(=O)(=O)c2nc(-c3ccccc3Cl)oc2N2CCCCCC2)cc1	x	-3	-8	23	x	11
CC(C)n1cc(CN2CCC(C(=O)Nc3cccc(-c4cccc(Cl)c4)c3)CC2)cn1	-19%	-4	-9	-21	-23	41*
CCC(=O)N1CCc2cc(Br)cc(S(=O)(=O)N3CCC(C(=O)Nc4cccc(C)c4)CC3)c21	x	-1	1	4	x	6
N#Cc1ccc2c(c1)C[C@]1(c3ccsc3)OC3=C(C(=O)OC4(CCCCC4)C3)C2O1	u	6	x	-32*	x	1
CN1CCn2cnc(C(=O)Nc3ccc(Cl)cc3)c2C1=O	x	x	3	x	13	x
CCOC(=O)C1CCC(CN(Cc2cccc(Br)c2)S(=O)(=O)c2ccc(C)cc2)CC1 (configuration not stated)	10%	0	-16	22	x	32*
CCc1ccc(NC(=O)CC2C(=O)N(c3ccc(F)cc3)C(=O)N2Cc2ccc(F)cc2)cc1 (configuration not stated)	x	-4	6	-31*	x	1
Cc1cc(C)c(NC(=O)COC(=O)C2=COCCO2)c(C)c1	x	x	-7	x	12	x
CCn1c(C)cc(C(=O)COC(=O)CNC(=O)c2ccco2)c1C	x	x	-9	x	-24	x
S=C1NC[C@H](Cc2ccccc2)N1CC1CCN(CCCC2CCCC2)CC1	x	x	-43	x	-81*	x
NS(=O)(=O)c1ccc(CCNC(=O)C(=O)c2cn(CC(=O)N3CCOCC3)c3ccccc23)cc1	-10%	3	1	-5	4	1
Cc1cccnc1C(NC(=O)C1CCN(Cc2ccccc2)CC1)c1ccc(F)cc1 (configuration not stated)	x	x	-12	x	-55*	x
CC(=O)Nc1ccc(NC(=O)C2(C)Cc3c(-c4ccccc4)ccnc3O2)cc1 (configuration not stated)	x	x	-4	x	-113*	x
CCn1c(=O)c2cc(C(=O)Nc3cc(C)c(Cl)cc3OC)sc2c2ccccc21	x	1	4	9	x	3
CC(C)(C)OC(=O)Cc1nnc(-c2nc3ccccc3[nH]2)s1	x	24	x	2	x	7
CCC(CC)NC(=O)COC(=O)CCC(=O)c1ccc(Cl)cc1	1%	1	41*	0	13	3
CCN1CCN(Cc2ccc(NC(=O)c3cc(NC(=O)c4ccno4)cc(OC)c3)cc2C(F)(F)F)CC1	-3%	1	-3	4	3	3
O=C(CCC1CCCN(C(=O)c2cc(C3CC3)[nH]n2)C1)N1CCN(c2ccccn2)CC1 (configuration not stated)	-5%	0	-3	-32*	1	3
CN(C)CCCNS(=O)(=O)c1ccc(Oc2ncc(C(F)(F)F)cc2Cl)cc1	u	-7	-2	-17	-17	61*
CCCC1C(C(=O)OCC)=C(C)NC(C)=C1C(=O)OCC	-1%	-19	2	-50*	-12	2
CN1/C(=C\C=C(/C#N)C(=O)Nc2ccccc2F)C(C)(C)c2ccccc21	-1%	4	5	-18	6	277*

Screening results (PubChem BioAssay)
